{
  "source": "the supplement of paper PMC6555819",
  "data": [
    {"test_system": "PXR:RXRa (NR concentration 270 nM, RXRa partner concentration 90 nM)", "assay": "PBM binding z-score (relative to random genomic background probes); higher = stronger binding; sequences stand for … in GC…GCGATTGACAGCGTAGAATGAAGG", "in_short": "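Binding buffer was PBS pH 7.4 with 2% milk, 0.02% Triton X-100, 1 mM DTT, 0.2 mg/mL BSA and 0.4 mg/ml salmon testes DNA. In it, ligand-free nuclear receptor dimers were incubated 1 h on custom Agilent 4×180K protein-binding microarrays carrying double-stranded probes. Antibodies against each partner (one per run) detected binding, and z-scores were calculated against random background probes after regression normalization of scanned fluorescence.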", "values": [
      {"sequence": "CAAACTAGGTCACCGGAAGGTCAAACTCCGCATG", "PBM binding z-score": 6.17},
      {"sequence": "TAGCCTAGGTCAGATCGGACCAGTATACGCTATA", "PBM binding z-score": 0.377},
      {"sequence": "TCATATAGGTAAAAGGTGAAAGTCGGTGTGGTAA", "PBM binding z-score": 2.17},
      {"sequence": "ACTATTCGTTGAGACGAGGGCAACCGATAGGTTG", "PBM binding z-score": 0.447},
      {"sequence": "TCGAGTAGGTTACCAATGGGCCATTCAGCTTTCT", "PBM binding z-score": 0.108},
      {"sequence": "TCGAGTAGGTTAGACGGGGCATTCAGCCAACATA", "PBM binding z-score": -0.0359},
      {"sequence": "AGAATGAGGTTACTAAGATCAGGGAATTGCGGTC", "PBM binding z-score": 0.828},
      {"sequence": "CCGACTGAGGCAGAAAGGTTACCATACCATCCGG", "PBM binding z-score": 0.855},
      {"sequence": "GCAGACAGGTGAAACGCACGTAACTCAGGGTGGC", "PBM binding z-score": -0.397},
      {"sequence": "CCGACTGGGGCAGAAAGGTTACCATACCATCCGG", "PBM binding z-score": 0.796},
      {"sequence": "GCTCGGAGGAAAAGGTCAGAGCTTTGTCCGTAGA", "PBM binding z-score": 2.93},
      {"sequence": "AGAATGAGGTAAAGATCAGGGAAACAGAATACAT", "PBM binding z-score": 0.125},
      {"sequence": "CAGCCCAGGTCAGGGCCAGTATAGGAGGAACGTT", "PBM binding z-score": 0.95},
      {"sequence": "CGAACTAGGTCAGAACAGGACAGTGGAGGATGAT", "PBM binding z-score": 0.65},
      {"sequence": "CCTACTGGGCCATCAGGTCATTGATATCAACGTT", "PBM binding z-score": 1.56},
      {"sequence": "GTTTACGGGTCAAAGGTTATAGCATGAATAGAAT", "PBM binding z-score": 6.4},
      {"sequence": "TCAGACAGGTGAAGGTAACTCCGGTACGCAGTCG", "PBM binding z-score": 0.475},
      {"sequence": "TAGCCTAGGTCATGGGCCAGTATGCCACGCGAAC", "PBM binding z-score": 1.42}
    ]}
  ]
}
